Hits are enriched below; roughly 3.8% of the tested compounds scored in any of these assays.
ATXN2 expr inh: reduces ATXN2 reporter expression in HEK-293 cells; HEK-293 ATXN2-luciferase reporter, luminescence, 24 h; Potency, µM (top dose mostly 57 µM), for the others: top-dose activity change, negative = inhibition, hits mostly inhibitors; 360,000 tested, 0.72% active; note: % is set by controls: 0 for no effect and ±100 for the full control effect; nearly all actives have a fitted effect of over 55% in size
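qHTS (up to 57 uM final) was run with 24 h compound exposure of reporter cells at 37 °C. Each well was multiplexed: SteadyGlo luminescence measured ATXN2-luciferase expression after a fluorogenic Gly-Phe-AFC viability readout (25 uM final).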
HepG2 tox: counter-screen for TGF-b inhibitors: cytotoxicity in HepG2 cells | 410,000 tested, 0.76% active | HepG2 CAGA-GFP viability, ATP luminescence, 18 h | Potency, µM (top dose mostly 46.1 µM), for inactives: at the highest dose activity change, negative = cytotoxicity, hits mostly cytotoxic | AID 588856
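HepG2 CAGA-GFP cells (1000/well, DMEM with 1% FBS) received compound, then TGF-beta at 500 pg/mL final, and were incubated 18 hours at 37 degrees C. Viability was read by CellTiter-Glo luminescence. Media-only wells were set as complete cell-killing and DMSO as no toxicity.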
ATXN viability: viability counter-screen for ATXN expression inhibitors. 400,000 tested, 0.49% active. Potency, µM (highest dose often 56.7 µM), actives largely listed as cytotoxic. S2 cells (HEK-293 line with an ATXN2-luciferase reporter) viability, CellTiter-Fluor protease fluorescence, 24 h; note: nearly all actives have a fitted effect of over 40% in size
TGFb SMAD3 inh: TGF-b pathway inhibition; HepG2 CAGA-GFP TGF-b/SMAD3 reporter, GFP fluorescence, 18 h; TGF-beta stimulated, 500 pg/mL final; Potency, µM (doses to about 46.1 µM), for the others: top-dose activity, negative = inhibition, most hits filed as inhibitors; 410,000 tested, 1.2% active; AID 588855; note: % is set by controls: 0 for no effect and ±100 for the full control effect; nearly all actives have a fitted effect of over 65% in size
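TGF-beta reporter screen: HEPG2 CAGA-GFP, 1% FBS, 500 pg/mL TGF-beta final, 18 h; per-cell GFP summed per well; curves fitted and categorized by class.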
HT1080 IDH1KD tx: HT-1080 IDH1 knockdown cell toxicity (counter line); HT-1080 IDH1 knockdown viability, ATP luminescence, 48 h; Potency, µM (top dose mostly 46.1 µM), inactives show at the highest dose activity, negative = toxicity, hits mostly cytotoxic; 360,000 tested, 2% active; AID 686971;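 note: 0% = DMSO wells and -100% = cell-free medium wells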
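Knockdown cells (IDH1KD HT-1080) received compounds 2 h after plating at 750 cells/well and were kept 48 h at 37 °C in 5% FBS RPMI. A CellTiter-Glo luminescence read gave % activity for curve fitting.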
HT1080-NT tox: kills 2HG-producing HT-1080-NT fibrosarcoma cells; Potency, µM (highest dose often 46.1 µM), without a hit: at the top dose activity, negative = less viability, hits mostly cytotoxic; 360,000 tested, 1.6% active; HT-1080-NT fibrosarcoma viability, CellTiter-Glo ATP luminescence, 48 h;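 note: NT is the 2HG producing partner of a matched IDH1 knockdown line; 0% = DMSO-treated cells and -100% = media-only wells without cells; nearly all actives have a fitted effect of over 55% in size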
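HT-1080-NT; 750 cells/well; 5% FBS RPMI; 48 h compound, 37 degrees C; CellTiter-Glo luminescence; curve fitting and curve-class assignment.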
* hit, by the source's call; i = inactive; ? = inconclusive; / = not tested or not shown; [ ] = another dose, or the depositor's remark. Calls come from the whole dose curve; as a rule, active = well fitted curve in the direction sought with a large enough effect; inconclusive = small, poorly fitted or top-dose-only effect, or another doubt; inactive = no such curve, though single readings can be large; an effect the other way counts as inactive or inconclusive. Potency is the fitted concentration of half-maximal effect.

SMILES | ATXN2 expr inh | HepG2 tox | ATXN viability | TGFb SMAD3 inh | HT1080 IDH1KD tx | HT1080-NT tox
NC(=O)NC(Cc1ccccc1)C(=O)NCC1(N2CCCCC2)CCCCC1 (stereo not drawn) | 2% | 3.5µM* | i | -3% | 13% | 3%
CCOC(=O)c1c(CSCc2ccccc2)oc2ccc(O)c(CN(C)C)c12 | ? | 22µM* | ? | ? | 18µM* | 21µM*
CN1CCN(Cn2cc(/C=C/C(=O)c3ccccc3)c3ccccc32)CC1 | 151% | -59% | ? | 13µM* | 0% | 5%
Fc1ccc(-c2nnc3ccc(N4CCc5ccccc5C4)nn23)cc1 | 32µM* | 1% | / | 20% | -20% | 0%
O=C(Nc1cccc(-c2nc3ccccc3[nH]2)c1)c1c(F)cccc1F | / | -32% | / | ? | / | /
Cc1ccc([N+](=O)[O-])cc1NC(=O)c1ccc2c(c1)OCO2 | / | 1% | i | -13% | 1% | 14%
CCn1c(=O)c(C(=O)NCCN2CCCCC2)c(O)c2ccccc21 | -16% | -27% | i | -10% | 18µM* | ?
COc1ccc(C2(C(=O)NCC3Cc4cccc(-c5cccnc5)c4O3)CCCC2)cc1 (stereo not drawn) | / | / | i | / | / | /
COc1ccccc1C1C2=C(N=C3SCC(=O)N31)c1ccccc1CC2 (stereo not drawn) | -22% | -1% | ? | -15% | 2%[9.24 µM] | 7%
O=C(CCc1nc2ccccc2c(=O)[nH]1)NNC(=O)c1cccc(Cl)c1 | -32% | -3% | i | -17% | -6% | -10%
COc1ccc(C[C@H]2CN3C(=NC[C@H]3Cc3ccccc3)N2CCNC(=O)CCC2CCCCC2)cc1 | 35µM* | -103% | 35µM* | ? | -2% | -4%
CCN1CCN(c2ccc(S(=O)(=O)N3CCCCC3)cc2NC(=O)/C=C/c2ccc(F)cc2)CC1 | -15% | -75% | i | ? | -4% | -4%
NC(N)=N/N=C/c1ccc2cccc(OCc3ccccc3)c2n1 | 30µM* | -84% | ? | ? | ? | 23µM*
CCN1C(=O)C(O)(C2COC(C)(C)CC2=O)c2ccccc21 (stereo not drawn) | 1% | 7% | i | 1% | 25% | 22%
COc1ccc(-c2cn[nH]c2-c2ccc(OCC(=O)NN)cc2O)cc1OC | 10% | 2% | i | 5% | -25% | ?
O=C(NCc1ccccc1)c1nc(S(=O)(=O)Cc2ccc(F)cc2)ncc1Cl | / | -112% | / | ? | / | /
c1ccc(COc2ccc(-c3cc4nc(NCCN5CCOCC5)ccn4n3)cc2)cc1 | ? | -43% | ? | 26% | 18µM* | ?
CC(Sc1nnc2ccc3ccccc3n12)C(=O)Nc1ccc(Cl)cc1 (stereo not drawn) | / | 1% | / | 0% | / | /
COc1ccc2c(c1)OC(C)CN(CCC(=O)NCC1OCCc3ccccc31)C2 (stereo not drawn) | / | / | i | / | / | /
CCc1ccc(NC(=O)c2nc(SCc3ccccc3F)ncc2Cl)cc1 | / | 6% | / | 21% | / | /
COc1ccc(-n2nnnc2-c2cccc(OC)c2)cc1 | 4% | -3% | ? | -22% | 1.6µM* | ?
FC(F)Oc1ccc(NC(=S)NNc2ccnc3cc(Cl)ccc23)cc1 | ? | -12% | ? | -27% | 21µM* | 26µM*
COc1cccc(C(=O)Oc2cc3c4c(c2)C(C)=CC(C)(C)N4C(=O)C3=O)c1 | -7% | -2% | ? | -22% | 4.5µM* | 7.1µM*
Cc1ccc(/C=N/NC(=O)c2cc(C)oc2C)cc1 | -17% | -60% | i | 2% | 21µM* | ?
O=S(=O)(Nc1cccc(Cl)c1)c1ccc2[nH]c3c(c2c1)CCCCCC3 | ? | 20µM* | / | 11µM* | / | /
SMILES | ATXN2 expr inh | HepG2 tox | ATXN viability | TGFb SMAD3 inh | HT1080 IDH1KD tx | HT1080-NT tox
COc1ccc(S(=O)(=O)NCc2ccncc2)cc1NC(=O)c1ccccc1F | -14% | -8% | i | -9% | -11% | -14%
COc1cc(Nc2c3ccccc3nc3ccccc23)cc(OC)c1OC | ? | -76% | 18µM* | ? | ? | 10µM*
CCSc1ncc(Cl)c(C(=O)N(Cc2ccccc2)c2ccc(OC)cc2)n1 | / | -27% | / | / | / | /
C[C@@H]1CC=C[C@H]2[C@H]1C(=O)N(Cc1ccccc1)[C@H]2c1cccc([N+](=O)[O-])c1 | 1% | 2% | i | -26% | -15% | -12%
O=C(CSc1nnc(-c2ccccc2)n1Cc1ccco1)Nc1ccc(S(=O)(=O)N2CCCC2)cc1 | -18% | -23% | i | -26% | 7.1µM* | -4%[9.24 µM]
CCN(CC)CCCNC(=O)c1cc(-c2ccc(Cl)c(Cl)c2)on1 | ? | 16µM* | ? | ? | ? | ?
COc1cccc(NC(=O)COc2ccccc2C(=O)Nc2ccccc2)c1 | / | / | / | / | -10% | -8%
Cc1cc(-n2c(=O)[nH]c(=O)n(C)c2=O)ccc1Oc1ccc(S(=O)(=O)C(F)(F)F)cc1 | / | / | i | / | / | /
CCN(CC)C(=O)Cn1cc(S(=O)(=O)CC(=O)Nc2cc(C)on2)c2ccccc21 | -14% | 1% | ? | 27% | 5% | 3%
c1ccc(CC2CCN(C3=Nc4cccc5cccc3c45)CC2)cc1 | 3% | 13µM* | i | ? | 21µM* | ?
OC[C@H]1O[C@@H](n2cnc3c(=S)nc[nH]c32)[C@H](O)[C@@H]1O | -14% | / | ? | / | / | /
O=C(Nc1ccc2nc(SCC(=O)N3CCCc4ccccc43)sc2c1)c1ccccc1 | / | -52% | / | 0% | / | /
Cc1cc(C2(c3ccc(O)c(C)c3)C(=O)Nc3ccccc32)ccc1O | ? | -111% | ? | -21% | -12%[9.24 µM] | 18µM*
CCOC(=O)c1cnc2ccc(OC)cc2c1Nc1ccc(N2CCN(C)CC2)cc1 | ? | -20% | i | ? | 23µM* | ?
COc1ccc(-c2csc(N3CCN(c4cc(C)nc5ccccc45)CC3)n2)cc1OC | ? | 11µM* | 10µM* | ? | 16µM* | ?
C[C@H](CCC(=O)O)[C@H]1CC[C@H]2[C@@H]3[C@H](O)C[C@@H]4C[C@H](O)CC[C@]4(C)[C@@H]3CC[C@]12C | 7% | / | / | / | / | /
CN(C)c1ccc(N=Cc2cccc3ccccc23)cc1 | / | -19% | / | ? | / | /
CN(C)c1ccc(/C=C/c2cc3ccccc3c[n+]2C)cc1 | / | -27% | / | 10µM* | / | /
COc1ccc(NC(=O)COc2ccccc2C(N)=O)cc1S(=O)(=O)N1CCCCC1 | / | 3% | ? | -3% | 14% | 0%
CCCCC(=O)Nc1ccc(C(=O)OCc2cc(=O)n3ccsc3n2)cc1 | -13% | -6% | i | 15% | / | /

Screening data as filed in PubChem BioAssay.
